This is an account of results in PubChem BioAssay.

The subject of experiment [1] is Wnt5a (protein binding on small-molecule microarray). Kind of experiment: small molecules binding Wnt5a protein – biophysical, small-molecule microarray, 635/667 nm fluorescence, primary screen (AID 1142).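 Note: fluorescence read at 667 nm with signal to noise per printed feature.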 The note with it: 635 nm fluorescence, higher = more signal.
Experiment [2] in a line: ATP-based viability of Huh7 replicon cells – cell-based, CellTiter-Glo luminescence, basal, 48 h, cytotoxicity control for HCV replication inhibitor project, primary screen (AID 1143).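 Note: Huh7 hepatoma cells carrying a hepatitis C replication reporter with no stimulus; test concentration not given here.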 The note with it: higher = more signal, called active from +8 up or from −8 down. In general terms: Replicon systems follow genome replication, usually without infectious particles.
A short description of experiment [3]: Pseudomonas biofilm growth suppression – PAO1 strain, BacTiter-Glo luminescence, LB-PBS, primary screen (AID 1144). The settings on record: P. aeruginosa PAO1 biofilm, 12 h, higher = more signal.
A short description of experiment [4]: basal CRE-LacZ reporter activity in PC12 – cell-based, unstimulated, primary screen (AID 1145). The settings on record: no forskolin, luminescence, 4.5 h, higher = more signal, called active from +8 up or from −8 down.
Experiment [5] is described as follows: forskolin-driven CRE-LacZ activity in PC12 – cell-based, CRE-LacZ reporter, forskolin-stimulated, primary screen (AID 1146).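 Note: PC12 cells with 6xCRE LacZ reporter stimulated by forskolin 10 µM; beta-galactosidase reporter signal reflecting CREB driven transcription.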 The note with it: luminescence, 4.5 h, higher = more signal, called active from +8 up or from −8 down.
Experiment [6] deals with Streptavidin (Streptomyces avidinii) (UniProt P22629). In words: compounds binding control protein streptavidin – biophysical, small-molecule microarray, 635/667 nm fluorescence, artefact control for SMM compound annotation, primary screen (AID 1147).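 Note: signal reflects streptavidin binding to arrayed compounds as a control protein.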 The note with it: higher = more signal.
Chain of Streptavidin (Streptomyces avidinii) (P22629 whole entry, looked up): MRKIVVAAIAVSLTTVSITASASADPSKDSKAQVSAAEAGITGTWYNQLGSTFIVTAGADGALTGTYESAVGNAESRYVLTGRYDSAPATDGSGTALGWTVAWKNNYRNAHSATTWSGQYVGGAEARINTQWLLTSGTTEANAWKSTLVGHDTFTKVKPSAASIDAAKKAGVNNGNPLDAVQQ
Experiment [7] can be described thus: probe aInhba binding on compound microarray – biochemical, small-molecule microarray, 635/667 nm fluorescence, primary screen (AID 1148).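 Note: score merges 667nm spot fluorescence with signal-to-noise for antibody binding to printed compounds.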 The settings on record: higher = more signal.
For experiment [8], the target named is Torsin-1A (Homo sapiens) (UniProt O14656). Kind of experiment: TOR1A wild-type binding on microarray – cell lysate, small-molecule microarray, lysate, 635/667 nm, primary screen (AID 1149). The note with it: COS7 hTOR1A-WT lysate, 635 nm fluorescence, higher = more signal.
Chain of Torsin-1A (Homo sapiens) (O14656 whole entry, looked up): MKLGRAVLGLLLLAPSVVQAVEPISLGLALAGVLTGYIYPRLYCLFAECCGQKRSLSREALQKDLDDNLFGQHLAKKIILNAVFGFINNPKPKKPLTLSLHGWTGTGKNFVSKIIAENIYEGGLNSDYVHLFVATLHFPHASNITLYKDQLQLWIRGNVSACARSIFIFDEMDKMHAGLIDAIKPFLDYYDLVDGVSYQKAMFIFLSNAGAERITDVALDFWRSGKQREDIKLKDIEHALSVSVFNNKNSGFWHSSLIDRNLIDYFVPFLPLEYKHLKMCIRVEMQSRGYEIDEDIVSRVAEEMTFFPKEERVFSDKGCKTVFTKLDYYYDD
Experiment [9] shares this target. In words: torsin A mutant lysate binding on microarrays – cell lysate, small-molecule microarray, COS7 lysate, 635/667 nm fluorescence, primary screen (AID 1150).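 Note: score pools 667 nm emission and signal to noise measuring lysate protein binding.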 The note with it: COS7 hTOR1A mutant lysate, 635 nm fluorescence, higher = more signal.
Experiment [10] concerns Sonic hedgehog protein (Shh). Kind of experiment: Sonic hedgehog microarray binding compounds – biochemical, small-molecule microarray, 635/667 nm fluorescence, primary screen (AID 1151).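 Note: Shh protein binding to compounds spotted on small-molecule microarray slides; score combines spot fluorescence intensity with signal-to-noise across triplicate slides.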 The settings on record: 635 nm fluorescence, higher = more signal.
The nature of experiment [11]: optical density shifts of acrAB sulA E. coli – strain DRC41, OD650, 48 h, E. coli filamentation inducer project, primary screen (AID 1152).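 Note: E. coli MC1000 strain DRC41 lacking acrAB efflux pump and sulA.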 The settings on record: higher = more signal, called active from +8 up or from −8 down.
Experiment [12] in a line: probe aLefty1 binding on compound microarray – biochemical, small-molecule microarray, 635/667 nm fluorescence, primary screen (AID 1153).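 Note: score merges spot fluorescence with signal-to-noise ratio from the scanned slide images.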 The settings on record: higher = more signal.
A short description of experiment [13]: plasmodial surface anion channel blockers, osmotic lysis – cell-based, P. falciparum Indochina, OD700, 1 h, primary screen (AID 1154). The settings on record: P. falciparum Indochina infected RBC osmotic lysis, higher = more signal, called active from +8 up or from −8 down.
A short description of experiment [14]: plasmodial surface anion channel blockers, osmotic lysis – cell-based, P. falciparum Indochina, OD700, 2 h, primary screen (AID 1155).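 Note: lysis reports solute entry through the parasite surface anion channel PSAC.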 The note with it: P. falciparum Indochina infected erythrocytes, higher = more signal, called active from +8 up or from −8 down.
The nature of experiment [15]: changes in parasitized red cell lysis, either direction – P. falciparum Indochina, OD700, 3 h, PSAC antagonist project, primary screen (AID 1156). The note with it: P. falciparum-infected erythrocytes, osmotic lysis, higher = more signal, called active from +8 up or from −8 down.
A short description of experiment [16]: plasmodial surface anion channel blockers, osmotic lysis – cell-based, P. falciparum Indochina, OD700, 18 h, primary screen (AID 1157). The note with it: P. falciparum Indochina infected erythrocytes, osmotic lysis OD700, 18 h; higher = more signal, called active from +8 up or from −8 down.
The nature of experiment [17]: S6 kinase pathway phospho-S6 level changes – cell-based, A549, cytoblot, luminescence, serum-stimulated, primary screen (AID 1158).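 Note: serum-stimulated A549 lung adenocarcinoma cells; signal is phosphorylated S6 detected by cytoblot immunostaining with HRP secondary.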 The settings on record: 5 h, higher = more signal.
Experiment [18] addresses NADPH oxidase 2 (Homo sapiens) (UniProt P04839). Kind of experiment: compounds shifting NOX2 Amplex Red fluorescence – cell-based, HEK293-NOX2, PMA-stimulated, NOX inhibitor project, primary screen (AID 1159). Note: test concentration not given here. The settings on record: 45 min, higher = more signal, called active from +8 up or from −8 down.
In experiment [19] the target is NADPH oxidase 4 (Homo sapiens) (UniProt Q9NPH5). Kind of experiment: compounds shifting NOX4 Amplex Red fluorescence – cell-based, HEK293-NOX4, tetracycline-induced, NOX inhibitor project, primary screen (AID 1160). The settings on record: HEK293-NOX4, Amplex Red H2O2 fluorescence, 45 min; higher = more signal, called active from +8 up or from −8 down.
Chain of NADPH oxidase 4 (Homo sapiens) (Q9NPH5 whole entry, looked up): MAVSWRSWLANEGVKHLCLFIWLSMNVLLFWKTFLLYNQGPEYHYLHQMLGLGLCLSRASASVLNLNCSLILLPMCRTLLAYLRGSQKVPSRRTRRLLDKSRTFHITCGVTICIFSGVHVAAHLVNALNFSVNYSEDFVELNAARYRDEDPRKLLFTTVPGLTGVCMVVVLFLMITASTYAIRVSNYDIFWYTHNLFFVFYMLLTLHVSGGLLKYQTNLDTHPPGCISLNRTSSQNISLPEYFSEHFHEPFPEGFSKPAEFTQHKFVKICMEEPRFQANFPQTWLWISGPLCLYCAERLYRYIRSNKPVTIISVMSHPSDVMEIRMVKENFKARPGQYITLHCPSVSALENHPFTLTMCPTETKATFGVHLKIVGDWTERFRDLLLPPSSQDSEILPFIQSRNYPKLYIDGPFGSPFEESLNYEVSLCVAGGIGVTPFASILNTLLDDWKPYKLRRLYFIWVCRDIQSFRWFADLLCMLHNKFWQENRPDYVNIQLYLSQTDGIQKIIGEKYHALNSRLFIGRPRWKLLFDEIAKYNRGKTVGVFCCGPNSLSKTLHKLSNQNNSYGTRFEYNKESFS
In experiment [20] the target is NADPH oxidase 5 (Homo sapiens) (UniProt Q96PH1). Kind of experiment: compounds shifting NOX5 Amplex Red fluorescence – cell-based, HEK293-NOX5, NOX inhibitor project, primary screen (AID 1161). The settings on record: HEK293-NOX5, ionomycin, 45 min, higher = more signal.
Chain of NADPH oxidase 5 (Homo sapiens) (Q96PH1 whole entry, looked up): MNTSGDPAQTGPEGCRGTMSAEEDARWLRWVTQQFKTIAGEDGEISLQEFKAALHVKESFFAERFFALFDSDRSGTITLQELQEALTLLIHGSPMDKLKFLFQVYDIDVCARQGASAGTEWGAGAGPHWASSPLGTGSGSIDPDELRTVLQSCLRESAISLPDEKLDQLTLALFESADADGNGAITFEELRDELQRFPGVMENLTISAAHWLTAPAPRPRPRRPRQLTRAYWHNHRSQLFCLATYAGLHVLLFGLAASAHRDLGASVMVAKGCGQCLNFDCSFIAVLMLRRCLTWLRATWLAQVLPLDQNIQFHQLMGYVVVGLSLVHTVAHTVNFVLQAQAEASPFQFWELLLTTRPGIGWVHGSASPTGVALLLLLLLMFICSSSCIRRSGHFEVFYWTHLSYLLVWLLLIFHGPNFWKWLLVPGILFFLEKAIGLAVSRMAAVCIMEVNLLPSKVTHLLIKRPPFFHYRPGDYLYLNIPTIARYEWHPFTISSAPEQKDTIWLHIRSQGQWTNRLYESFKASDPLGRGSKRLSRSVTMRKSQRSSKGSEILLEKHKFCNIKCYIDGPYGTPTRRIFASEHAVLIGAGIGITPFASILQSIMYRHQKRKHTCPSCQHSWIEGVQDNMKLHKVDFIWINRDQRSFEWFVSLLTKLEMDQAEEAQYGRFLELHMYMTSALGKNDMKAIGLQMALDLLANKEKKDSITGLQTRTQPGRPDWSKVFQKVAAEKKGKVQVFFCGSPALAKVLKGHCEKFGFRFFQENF

Calls of active or inactive are those of the source. Unless noted, the rule behind the calls is not given here.

Chain of NADPH oxidase 2 (Homo sapiens) (P04839 whole entry, looked up): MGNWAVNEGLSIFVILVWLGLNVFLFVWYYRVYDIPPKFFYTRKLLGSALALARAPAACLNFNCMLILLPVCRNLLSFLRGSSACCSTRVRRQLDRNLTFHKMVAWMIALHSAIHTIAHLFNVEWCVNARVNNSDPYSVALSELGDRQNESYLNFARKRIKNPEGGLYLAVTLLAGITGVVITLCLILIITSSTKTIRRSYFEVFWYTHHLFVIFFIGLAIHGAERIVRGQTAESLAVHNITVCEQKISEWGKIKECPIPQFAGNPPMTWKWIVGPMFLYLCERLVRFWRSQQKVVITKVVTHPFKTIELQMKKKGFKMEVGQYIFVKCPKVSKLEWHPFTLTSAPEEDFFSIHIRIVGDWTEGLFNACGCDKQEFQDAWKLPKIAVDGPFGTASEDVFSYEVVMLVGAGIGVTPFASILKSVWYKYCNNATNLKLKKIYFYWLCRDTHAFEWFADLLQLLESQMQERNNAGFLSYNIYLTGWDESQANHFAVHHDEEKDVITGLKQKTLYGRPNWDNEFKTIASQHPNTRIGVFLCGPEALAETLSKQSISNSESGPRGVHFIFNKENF

In the case of `CC(=O)n1cc(C(O)C2C=CC3C(=O)N(c4ccccc4)C(=O)C3N2Nc2ccccc2F)c2ccccc21` (stereo not given), the composite z-score in experiment [1] was -0.296; in [6], 0.0289; in experiment [7] it was -0.157; with Torsin-1A (Homo sapiens) [8] it was -0.561; with Torsin-1A (Homo sapiens) [9], 0.495; in [10] it was -0.813. The compound also yielded a composite z-score in experiment [12] of -0.147. Also, the z-score in experiment [2] was -3.27 (inactive); in experiment [3] it was -1.69 (inactive); in experiment [4], -0.172 (inactive); in [5] it was 0.499 (inactive); in experiment [11], 0.506 (inactive); in experiment [13], 8 (active). Besides, the z-score in [14] is 1.04 (inactive); in experiment [15], 0.0784 (inactive); in [16] it was -0.0595 (inactive); in experiment [17] it was 0.988; in experiment [18] it was -1.82 (inactive); in experiment [19], -3.23 (inactive). In [20], the z-score was -0.614.

With `COc1ccc(NN2C(C(O)c3cc(C(F)(F)F)cc(C(F)(F)F)c3)C=CC3C(=O)N(C4CCCCC4)C(=O)C32)cc1` (stereo not given), the composite z-score was 0.397 in experiment [1]; 0.837 in experiment [6]; 1.19 in experiment [7]; 0.408 with Torsin-1A (Homo sapiens) [8]; 1.19 in the experiment with Torsin-1A (Homo sapiens) [9]; -0.0356 in [10]. The same compound showed a composite z-score in [12] of 1.41. Moreover, the z-score in [2] was -2.42 (inactive); in [3], -1.1 (inactive); in experiment [4], -0.723 (inactive); in experiment [5], -0.504 (inactive); in experiment [11], -0.523 (inactive); in [13], 1.62 (inactive). Besides, the z-score in [14] was 0.507 (inactive); in experiment [15], 0.545 (inactive); in experiment [16], 0.632 (inactive); in [17], -0.35; in experiment [18], -0.934 (inactive); in [19], -1.64 (inactive). Besides, the z-score in [20] was -1.35.

For the compound `CCCCC(=C=CC[C@@H](O)c1cccc(OCCO)c1)CCO`, the composite z-score in [1] is 0.0999; in experiment [6], 1.42; in experiment [7], -0.188; with Torsin-1A (Homo sapiens) [8], -1.33; in the experiment with Torsin-1A (Homo sapiens) [9], -0.828; in experiment [10] it was 0.364. The composite z-score in [12] was -0.142. The z-score in experiment [2] was -0.562 (inactive); in experiment [3] it was -0.564 (inactive); in experiment [4], 3.5 (inactive); in [5], -0.468 (inactive); in [11], 0.896 (inactive); in [13], 6.54 (inactive). In addition, the z-score in [14] is 1.02 (inactive); in [15], 0.842 (inactive); in [16], 0.528 (inactive); in [17], 1.3; in experiment [18] it was -0.681 (inactive); in experiment [19], -0.283 (inactive). The z-score in experiment [20] was -1.8.

Regarding `[N-]=[N+]=NCc1ccccc1C[C@]1(C(=O)O)COC(c2ccc(OCCCO)cc2)=N1`, the composite z-score in [1] was -0.333; in experiment [6], -0.878; in experiment [7], -0.13; in the experiment with Torsin-1A (Homo sapiens) [8], 0.861; in the experiment with Torsin-1A (Homo sapiens) [9], 0.0486; in [10], -1.03. The compound further had a composite z-score in [12] of 0.118. The z-score was 0.432 (inactive) in [2]; 0.475 (inactive) in [3]; -0.426 (inactive) in experiment [4]; -0.916 (inactive) in experiment [5]; 0.0626 (inactive) in experiment [11]; 5.11 (inactive) in experiment [13]. The z-score in [14] is 0.179 (inactive); in experiment [15], 1.56 (inactive); in experiment [16] it was -0.315 (inactive); in [17], 0.49; in [18] it was 0.0988 (inactive); in experiment [19], 1.27 (inactive). The z-score in experiment [20] was 0.641.
